# Assay results reported in PubChem BioAssay (NCATS).
# Values joined by “and” are separate entries in the source; they are usually repeats but may differ in a detail not shown here. Equal values may be shown once. Values without a mark were called inactive. Records with an inconclusive call do not appear. A call without a number means that no potency is given here. Active and inactive are the calls of the source. Unless noted, the call rests on the fitted dose curve; in most records, active means well fitted curve in the direction sought with a large enough effect; inconclusive means small, poorly fitted or top-dose-only effect, or another doubt; inactive means no such curve, though single readings can be large; an effect the other way counts as inactive or inconclusive.
# Columns and labels:
# [1] = Cell Viability - BJ (AID 421; calls by dose curve;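 further: potency means the concentration at half of the fitted maximal effect; cells exposed to compound for 40 hours at 37 °C before readout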); conditions: BJ fibroblast viability, qHTS
# Method in brief: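 Cytotoxicity in human BJ foreskin fibroblasts is scored as loss of cellular ATP after a 40-hour exposure, measured by luciferase luminescence. Controls are DMSO and 100 uM tamoxifen.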
# [2] = Cell Viability - HepG2 (AID 433; calls by dose curve;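 further: potency means the concentration at half of the fitted maximal effect; potency for ATP loss meaning cytotoxicity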); conditions: qHTS
# Method in brief: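 Read-out is luciferase-based quantitation of cellular ATP as a measure of viable HepG2 cells after 40 h treatment at 37 °C. Signal decrease is scaled between DMSO-only and 100 uM tamoxifen controls, with AC50 fitted by the Hill equation.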
# [3] = Cell Viability - MRC5 (AID 434; calls by dose curve;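 further: potency means the concentration at half of the fitted maximal effect; cells exposed to compound for 40 hours at 37 °C; potency reflects cytotoxicity seen as loss of intracellular ATP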); conditions: MRC5 lung fibroblast viability, qHTS
# Method in brief: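 MRC5 normal human lung fibroblasts (1500/well) were treated with compounds for 40 hr at 37 °C in complete medium, and viable cells were measured as intracellular ATP by CellTiter-Glo luminescence. AC50 came from Hill fits, normalized to DMSO and 100 uM tamoxifen.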
# [4] = Cell Viability - SK-N-SH (AID 435; calls by dose curve;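 further: potency means the concentration at half of the fitted maximal effect; compound exposure lasted 40 h at 37 °C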); conditions: SK-N-SH neuroblastoma cell viability qHTS
# Method in brief: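 Luminescent ATP signal served as the viability read-out after 40 hours of compound treatment of human neuroblastoma SK-N-SH cells. Concentration-response data, scaled between DMSO and 100 uM tamoxifen, gave AC50 values by standard Hill modeling.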
# [5] = Cell Viability - HUV-EC-C (AID 542); further: nearly all actives have a fitted effect of over 35% in size
# Method in brief: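 Decrease in cellular ATP, quantified by luciferase luminescence, reflects toxicity in normal human vascular endothelial HUV-EC-C cells given compound for 40 hr in complete culture medium. Values are AC50s from concentration-response curves.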
# [6] = Cell Viability - SH-SY5Y (AID 544); conditions: SH-SY5Y neuroblastoma cell viability; viability change, negative = cytotoxic: at 92.2 µM (top of the series); further: nearly all actives have a fitted effect of over 55% in size
# Method in brief: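 Cytotoxicity is scored as a concentration-dependent fall in intracellular ATP in human SH-SY5Y cells treated 40 hr in complete culture medium. Potency is expressed as AC50 from a Hill equation fit.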
# [7] = Cell Viability - Renal Proximal Tubule (AID 545); conditions: renal proximal tubule cells viability, at 91.7 µM (top of the series); further: nearly all actives have a fitted effect of over 40% in size
# Method in brief: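 Luminescent ATP signal (CellTiter-Glo) served as the viability read-out after 40 hr compound exposure of freshly isolated rat proximal tubule cells at 37 °C. Concentration-dependent ATP loss was fitted with the Hill equation to give AC50.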
# [8] = Cell Viability - Mesenchymal (AID 546);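 further: cells exposed to compound for 40 hours before reading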
# Method in brief: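 Normal human renal glomerulus-derived kidney mesenchymal cells, 1000 per well in complete medium, were treated with compounds for 40 hr at 37 °C. Viability was read as intracellular ATP by CellTiter-Glo luminescence; AC50 values came from Hill-equation fits of qHTS concentration-response data.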
# [9] = Cellular Toxicity (caspase-3) HepG2 (AID 654);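 further: cells exposed to compound for 16 hours before reading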
# Method in brief: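 qHTS, HepG2, 1500 cells/well, complete medium; cpd 16 h 37 °C; Caspase-Glo 3/7, 20 min RT; lum. Norm: DMSO vs 100 uM tamoxifen; AC50 Hill fit.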
# [10] = Cellular Toxicity (caspase-3) HUV-EC-C (AID 656)
# Method in brief: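 qHTS; HUV-EC-C, 1000 cells/well; 5 hr settle, 16 hr cmpd, 37°C; Caspase-Glo 3/7, 20 min RT; luminescence. Norm: DMSO = 0%, tamoxifen 100 uM = 100%. Hill-fit AC50.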
# [11] = Cellular Toxicity (caspase-3) SHSY5Y (AID 657);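 further: cells exposed to compound for 16 hours at 37 °C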
# Method in brief: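 qHTS, SH-SY5Y, 1500 cells/well, 5 h pre-incubation 37 °C; compound 16 h 37 °C; Caspase-Glo 3/7 1 h RT; luminescence. Norm.: DMSO = 0, 10 uM staurosporine = 100%. Hill fit → AC50.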
# [12] = Cellular Toxicity (caspase-3) BJ (AID 658);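 further: cells exposed to compound for 16 hours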
# Method in brief: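 Luminescent aminoluciferin-substrate cleavage reports caspase 3/7 activity in normal human BJ fibroblasts after 16 hr compound exposure at 37 °C. Normalized to DMSO (basal) and 10 uM staurosporine (100%); AC50 from Hill fit of concentration-response.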
# [13] = Cellular Toxicity (caspase-3) MRC-5 (AID 659)
# Method in brief: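 Luminescence from caspase-cleaved aminoluciferin substrate (Caspase-Glo 3/7, 1 hr RT) reports caspase 3/7 activity in MRC-5 lung fibroblasts after 16 hr compound exposure. Normalized to DMSO basal and 10 uM staurosporine as 100%; AC50 from Hill fits.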
# [14] = Cellular Toxicity (caspase-3) Mesangial (AID 660);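 further: combined caspase 3 and 7 activity read by Caspase-Glo luminescence; cells exposed to compound for 16 h before the caspase read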
# Method in brief: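 Concentration-response qHTS: compound-induced rise in caspase 3/7 luminescence in human mesangial cells after 16 h, normalized to DMSO and 100 uM tamoxifen controls.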
# [15] = Cellular Toxicity (caspase-3) SK-N-SH (AID 661);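 further: cells exposed to compound for 16 hours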
# Method in brief: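 Caspase 3/7 activation is measured as a luminescence increase from aminoluciferin released by substrate cleavage in SK-N-SH cells after 16 hr compound treatment; values are AC50 from concentration-response curves.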
# [16] = Cellular Toxicity (caspase-3) Renal Proximal Tubule (AID 667); conditions: renal proximal tubule cells, at 91.7 µM (top of the series);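 further: cells exposed to compound for 16 hours at 37 °C before detection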
# Method in brief: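 AC50 derived by standard Hill fit of concentration-response data, normalized between DMSO basal and 10 uM staurosporine as 100% stimulation. Cells: primary rat kidney proximal tubule, 16 h treatment at 37 °C.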
# [17] = molecular target: Cytochrome P450 3A4 (Homo sapiens) (UniProt P08684); assay: qHTS Assay for Inhibitors and Substrates of Cytochrome P450 3A4 (AID 884); further: nearly all actives have a fitted effect of over 50% in size
# Method in brief: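 20 nM human CYP3A4 with 25 uM Luciferin-PPXE (at KM) in 200 mM KPO4, preincubated 10 min with compound; NADPH regeneration started a 60 min RT reaction. Luciferin detected by luminescence, normalized to 57 uM ketoconazole as full inhibition.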
# [18] = qHTS Assay for Identification of Small Molecule Inducers of Hypoxia Response (AID 2120; active means well fitted curve in the direction sought with a large enough effect in the signal ratio, with a control signal flat, not every such curve was filed as active; the % refers to the signal ratio)
# Method in brief: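 Induction of beta-lactamase reporter activity was measured in CellSensor HRE-bla ME-180 cells after 17 h compound treatment at 37 degrees C, using CCF4 substrate and the 460nm/530nm emission ratio to derive AC50 values.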
# [19] = molecular target: Peroxisome proliferator-activated receptor alpha (Homo sapiens) (UniProt Q07869); assay: qHTS assay for small molecule agonists of the peroxisome proliferator-activated receptor alpha (PPARalpha) signaling pathway (AID 651778); conditions: PathHunter PPARalpha complementation, chemiluminescence, 6 h; hits give high values
# Method in brief: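 Cells plated at 2,000/well and held overnight at 37 C, 5% CO2, then compound added by pin tool for 6 hr; after PathHunter detection reagent and 60 min at room temperature, chemiluminescence from enzyme complementation was read.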
# [20] = KB-8-5-11 P-gp reporter qHTS against the NCATS DSHEA and TCM libraries (AID 1919977)
# Method in brief: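 KB-8-5-11, 500 cells/well, DMEM/10% FBS without colchicine; 4 h attach; cpd titrations, 72 h, 37C/5% CO2; CellTiter-Glo, 30 min RT, luminescence.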
# [21] = primary cells of rat origin unless noted
# [22] = primary cells freshly taken from rat, solvent-only wells 0%, staurosporine 100% unless noted
# Chain of Peroxisome proliferator-activated receptor alpha (Homo sapiens) (Q07869 whole entry, looked up): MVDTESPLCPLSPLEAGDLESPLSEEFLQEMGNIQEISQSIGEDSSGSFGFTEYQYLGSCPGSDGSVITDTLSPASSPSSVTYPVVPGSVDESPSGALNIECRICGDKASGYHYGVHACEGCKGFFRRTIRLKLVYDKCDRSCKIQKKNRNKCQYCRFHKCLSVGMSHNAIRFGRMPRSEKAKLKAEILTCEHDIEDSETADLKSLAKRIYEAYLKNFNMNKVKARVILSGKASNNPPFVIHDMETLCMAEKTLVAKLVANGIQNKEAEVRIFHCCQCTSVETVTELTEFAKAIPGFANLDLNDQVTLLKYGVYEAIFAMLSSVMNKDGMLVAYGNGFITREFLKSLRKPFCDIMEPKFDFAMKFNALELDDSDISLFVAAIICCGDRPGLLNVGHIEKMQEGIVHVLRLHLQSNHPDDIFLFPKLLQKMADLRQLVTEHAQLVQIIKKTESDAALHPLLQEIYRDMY
# Chain of Cytochrome P450 3A4 (Homo sapiens) (P08684 whole entry, looked up): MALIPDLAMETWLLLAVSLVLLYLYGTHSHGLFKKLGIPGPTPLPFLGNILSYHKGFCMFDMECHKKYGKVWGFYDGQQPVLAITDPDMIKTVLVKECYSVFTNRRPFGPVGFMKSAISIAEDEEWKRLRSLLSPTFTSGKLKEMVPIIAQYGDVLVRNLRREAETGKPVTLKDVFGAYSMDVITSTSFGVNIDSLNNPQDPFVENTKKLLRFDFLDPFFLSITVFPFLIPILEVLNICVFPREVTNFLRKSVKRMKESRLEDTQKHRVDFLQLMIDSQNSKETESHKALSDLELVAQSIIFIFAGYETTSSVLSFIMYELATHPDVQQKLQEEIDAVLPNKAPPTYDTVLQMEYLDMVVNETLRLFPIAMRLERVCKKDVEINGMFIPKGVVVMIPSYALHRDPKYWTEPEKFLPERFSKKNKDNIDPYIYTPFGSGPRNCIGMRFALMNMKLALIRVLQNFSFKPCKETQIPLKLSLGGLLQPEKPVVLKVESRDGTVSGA
compound,measurement,setting,value
c1ccc(-c2ccccc2)cc1,Potency,[1],> 92 µM
same,Potency,[2],> 92 µM
same,Potency,[3],> 92 µM
same,Potency,[4],> 92 µM
same,Potency,[5],inactive
same,Potency,[6],inactive
same,"activity change, negative = cytotoxicity",[7]; [21],1.72%
same,outcome,[8],inactive
same,outcome,[9],inactive
same,outcome,[10],inactive
same,outcome,[11],inactive
same,outcome,[12],inactive
same,outcome,[13],inactive
same,outcome,[14],inactive
same,outcome,[15],inactive
same,caspase-3 activation,[16]; [22],-8.06%
same,Potency,[17],inactive
same,outcome,[18],inactive
same,max response,[19],-2.7% and -1.05%
Oc1cc(O)c2c(c1)OC(c1ccc(O)c(O)c1)C(O)C2 (stereo unspecified),Potency,[20],inactive
CCCCCCCCCCCCCC(=O)O,Potency,[20],inactive
O=C(/C=C/c1ccc(O)c2c1[C@H](C(=O)O)[C@@H](c1ccc(O)c(O)c1)O2)O[C@H](Cc1ccc(O)c(O)c1)C(=O)O,Potency,[20],inactive
CCCCCCCCCCCCCCCCCCCCCCCCCCCCCCO,"activity change, negative = inhibition",[20],8.26% [at 3.26 µM]
C=C1C[C@]23CC[C@H]4[C@@](C)(CCC[C@@]4(C)C(=O)O)[C@@H]2CC[C@@]1(O[C@@H]1O[C@H](CO)[C@@H](O)[C@H](O)[C@H]1O[C@@H]1O[C@H](CO)[C@@H](O)[C@H](O)[C@H]1O)C3,Potency,[20],inactive
C=CCc1ccc(OC)c(OC)c1,Potency,[20],inactive
Cc1c(C)c2c(c(C)c1O)CC[C@@](C)(CCC[C@H](C)CCC[C@H](C)CCCC(C)C)O2,Potency,[20],inactive
O=C(O)[C@H]1O[C@@H](Oc2c(-c3ccc(O)c(O)c3)oc3cc(O)cc(O)c3c2=O)[C@H](O)[C@@H](O)[C@@H]1O,Potency,[20],inactive
CCCCCCCCC[C@@H](O)CC(=O)CCc1ccc(O)c(OC)c1,Potency,[20],inactive
CCCCCCCC/C=C/CCCCCCCCCC(=O)O,Potency,[20],inactive
C=CC(C)(CCC=C(C)C)OC(C)=O (stereo unspecified),Potency,[20],inactive
C=C(C)[C@H]1CC=C(C)CC1,Potency,[20],inactive
OCC1=C[C@@H](O)[C@@H]2C=CO[C@@H](OC3O[C@H](CO)[C@@H](O)[C@H](O)[C@H]3O)[C@H]12 (stereo partly specified),Potency,[20],inactive
C=C1CC/C=C(/C)CC[C@@H]2[C@@H]1CC2(C)C,Potency,[20],inactive
CC(C)(O)[C@@H]1CC[C@](C)([C@@H]2[C@H](O)C[C@]3(C)C4C[C@@H](O[C@H]5O[C@@H](CO)[C@H](O)[C@@H](O)[C@@H]5O)C5C(C)(C)[C@H](O[C@H]6OC[C@H](O)[C@@H](O)[C@@H]6O)CC[C@]56CC46CC[C@@]23C)O1 (stereo partly specified),Potency,[20],inactive
CC1=CC[C@H](C(C)C)C=C1,Potency,[20],inactive
CCCCCCCC/C=C\CCCCCCCCCCCCCC(=O)O,Potency,[20],inactive
O=c1cc(-c2ccc(O)cc2)oc2cc(O[C@H]3OC(CO)C(O)C(O)C3O)cc(O)c12 (stereo partly specified),Potency,[20],inactive
O=C(/C=C/c1ccc(O)c(O)c1)OC1[C@H](O)CC(O)(C(=O)O)C[C@@H]1O (stereo partly specified),Potency,[20],inactive
COc1ccc2ccc(=O)oc2c1,Potency,[20],inactive
CC/C=C\C/C=C\C/C=C\C/C=C\C/C=C\CCCCCC(=O)O,"activity change, negative = inhibition",[20],8.8% [at 3.26 µM]
C=C(C)[C@H]1CC=C(C)C(=O)C1,Potency,[20],inactive
C[C@@H]1O[C@@H](OC[C@H]2OC(Oc3c(-c4ccc(O)c(O)c4)oc4cc(O)cc(O)c4c3=O)[C@H](O)[C@@H](O)[C@@H]2O)[C@H](O)[C@H](O)[C@H]1O (stereo partly specified),Potency,[20],inactive
C=C1CC[C@H]2C[C@@H]1C2(C)C,Potency,[20],inactive
CC(C)=CCC[C@](C)(O[C@@H]1O[C@H](CO)[C@@H](O)[C@H](O)[C@H]1O)[C@H]1CC[C@]2(C)[C@@H]1[C@H](O)C[C@@H]1[C@@]3(C)CC[C@H](O[C@@H]4O[C@H](CO)[C@@H](O)[C@H](O)[C@H]4O[C@@H]4O[C@H](CO)[C@@H](O)[C@H](O)[C@H]4O)C(C)(C)[C@@H]3CC[C@]12C,Potency,[20],inactive
O=C(O[C@@H]1Cc2c(O)cc(O)cc2O[C@@H]1c1ccc(O)c(O)c1)c1cc(O)c(O)c(O)c1,Potency,[20],inactive
CC1=CCC2CC1C2(C)C (stereo unspecified),Potency,[20],inactive
O=C(O[C@@H]1Cc2c(O)cc(O)cc2O[C@H]1c1cc(O)c(O)c(O)c1)c1cc(O)c(O)c(O)c1,Potency,[20],inactive
CCCCCCCCCCCC(=O)O,Potency,[20],inactive
Cc1ccccc1N,"activity change, negative = cytotoxicity",[7],-0.93%
same,"activity change, negative = cytotoxicity",[7]; primary cells of rat origin,-4.73%
same,caspase-3 activation,[16],-5.94%
same,caspase-3 activation,"[16]; primary cells freshly taken from rat, solvent-only wells 0%, staurosporine 100%",22.1%
c1ccc(OP(Oc2ccccc2)Oc2ccccc2)cc1,Potency,[1],> 92 µM
same,Potency,[2],> 92 µM
same,Potency,[3],> 92 µM
same,Potency,[4],> 92 µM
same,Potency,[5],inactive
same,Potency,[6],inactive
same,"activity change, negative = cytotoxicity",[7]; [21],1.28%
same,outcome,[8],inactive
same,outcome,[9],inactive
same,outcome,[10],inactive
same,outcome,[11],inactive
same,outcome,[12],inactive
same,outcome,[13],inactive
same,outcome,[14],inactive
same,outcome,[15],inactive
same,caspase-3 activation,[16]; [22],1.22%
same,Potency,[17],inactive
same,outcome,[18],inactive
same,max response,[19],-2.33% and -1.84%
